CYP2C9 inhib: inhibitors of human CYP2C9; CYP2C9 Supersomes, luciferin-H conversion, luminescence; inhibition, % at 5 µM; hit rate 20% among 96,000;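 active means blocking of liver enzyme CYP2C9 beyond about 50% at 5 µM, limit read from the data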
CYP2C19 activ: activators of human cytochrome P450 2C19; recombinant CYP2C19, luciferin-H EGE luminescence; active compounds read high; 0 = fully inhibited enzyme, 1 = untreated enzyme; activation factor at 5 µM; P33261; AID 1025; 96,000 tested, under 10 active;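 active means activation factor of at least 2 at 5 µM in the primary screen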
Target sequence (P33261 whole entry, looked up): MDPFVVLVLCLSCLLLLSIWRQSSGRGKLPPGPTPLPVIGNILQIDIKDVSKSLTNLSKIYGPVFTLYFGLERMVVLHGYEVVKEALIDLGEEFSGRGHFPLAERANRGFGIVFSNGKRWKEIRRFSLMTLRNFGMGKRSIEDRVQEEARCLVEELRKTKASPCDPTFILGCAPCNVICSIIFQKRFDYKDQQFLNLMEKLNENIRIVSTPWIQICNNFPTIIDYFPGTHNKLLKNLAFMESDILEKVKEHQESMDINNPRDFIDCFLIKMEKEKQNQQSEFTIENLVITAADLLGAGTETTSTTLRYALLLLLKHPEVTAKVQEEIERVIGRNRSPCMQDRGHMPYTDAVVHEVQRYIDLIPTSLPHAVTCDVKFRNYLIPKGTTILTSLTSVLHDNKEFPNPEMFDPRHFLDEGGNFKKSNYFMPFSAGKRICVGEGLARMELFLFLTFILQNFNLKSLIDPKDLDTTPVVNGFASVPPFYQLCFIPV
CYP2C9 act: activators of human CYP2C9 | P11712 | recombinant CYP2C9, luciferin-H conversion, luminescence; active compounds read high; factor 1 = untreated enzyme, 0 = blocked | activation factor at 5 µM | hit rate 1.4% among 96,000 | AID 1024;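 active means activation factor of 2 or more for CYP2C9 at a 5 µM dose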
Measles CPE: protection of cells from measles virus; Measles virus-infected cells, CPE protection, absorbance; hit rate 1.5% among 140,000; protection (pct of control), % at 4 µM; in the data active means protection mostly above about 24%, no sharp cut-off; inactive means mostly below about 26%
CYP2C19 inh: human CYP2C19 inhibition. inhibition, % at 5 µM. hit rate 21% among 96,000. CYP2C19 Supersomes, luciferin-H EGE luminescence, 30 min. AID 778;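 active means CYP2C19 inhibition above a set limit at 5 µM in the primary screen, cut at about 50% in these data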
Of the large screens only hits and unclear results are named; the others gave an inactive call. Compounds with a hit are over-represented: about 22% of the library has one in this group of screens.

Cc1cccc(C=Nc2ccccc2C(N)=O)c1	none
Cc1ccc(C(C)NC(=O)c2cc(C)oc2C)cc1 (configuration not stated)	CYP2C19 inh 77
CCNC(=O)NC(=O)CSc1nc2ccccc2n1CCOC	CYP2C9 inhib 61
CC(C)(C)c1ccc(OCC(=O)NC2CCS(=O)(=O)C2)cc1 (configuration not stated)	none
CCN1CCN(Cc2cc(=O)oc3cc4c(cc23)CCC4)CC1	none
O=C(CSc1nnc(Cc2ccccc2)n1Cc1ccco1)NC12CC3CC(CC(C3)C1)C2	none
CCOc1ccc(S(=O)(=O)N(CC(=O)Nc2cc(C)on2)Cc2ccccc2Cl)cc1	CYP2C9 inhib 82.5, CYP2C19 inh 71.4
CC(C)(C)SCCNC(=O)Nc1ccccc1	Measles CPE 35 (no result: CYP2C9 inhib, CYP2C19 activ, CYP2C9 act, CYP2C19 inh)
COc1cc([N+](=O)[O-])ccc1NC(=O)CCCOc1cccc(C)c1C	none
CCOC(=O)c1c(NC(=O)CN2CCOCC2)sc2c1CC(C)(C)OC2	CYP2C9 inhib 74
CCOC(=O)c1c(C)oc2c1c1c(c3ccccc32)OCN(Cc2ccccn2)C1	CYP2C9 inhib 54
COc1ccc(NC(=O)CNS(=O)(=O)c2cccc3nonc23)c(OC)c1	CYP2C9 inhib 74, CYP2C19 inh 72
O=C(CN1CCN(S(=O)(=O)c2ccc(F)cc2)CC1)Nc1ccc(Cl)c(C(F)(F)F)c1	none
O=C(CC(C(=O)O)C1CCCO1)NCc1ccccc1 (configuration not stated)	none
CCNc1nc(NC(C)CC)nc(Oc2ccc(=O)[nH]n2)n1 (configuration not stated)	CYP2C19 inh 50
Cc1noc2ncnc(Sc3ccccc3Cl)c12	CYP2C9 inhib 68.2, CYP2C19 inh 100.0
CN(Cc1ccncc1)C1CC(=O)N(c2ccc(Cl)cc2)C1=O (configuration not stated)	CYP2C9 inhib 94, CYP2C19 inh 99
CSc1cccc(NC(=O)CN(C2CCCCC2)S(C)(=O)=O)c1	CYP2C9 inhib 71, CYP2C19 inh 59
COC(=O)c1cc2sc(Cl)cc2n1CC(=O)N1CCCc2ccccc21	CYP2C9 inhib 73, CYP2C19 inh 83
COc1ccccc1NC(=O)N1CCCC1C(=O)NC1CCCCC1 (configuration not stated)	none
COCCn1nnnc1C(c1ccccn1)N1CCN(c2cccc(C)c2C)CC1 (configuration not stated)	none (no result: CYP2C9 inhib, CYP2C19 activ, CYP2C9 act, CYP2C19 inh)
Cc1ccc(SCc2cc(=O)n3[nH]c(C)nc3n2)cc1	CYP2C9 inhib 56
O=C(NCCC1=CCCCC1)c1cnc2n(c1=O)CCS2	none (no result: CYP2C9 inhib, CYP2C19 activ, CYP2C9 act, CYP2C19 inh)
N#Cc1cn(Cc2cccc(Cl)c2)c2ccccc12	CYP2C9 inhib 93.3, CYP2C19 inh 92.6
CCOc1cc(C(=O)Nc2nnc(CC)s2)ccc1OCC(=O)N1CCOCC1	none
CCOC(=O)c1cc(-c2ccccc2)nn1-c1ccccn1	none
COc1ccc(C(C)(C)C)cc1NC(=O)COC(=O)c1ncc(Cl)c(Cl)c1Cl	none (no result: CYP2C9 inhib, CYP2C19 activ, CYP2C9 act, CYP2C19 inh)
COc1ccc(S(=O)(=O)n2nc(OC(=O)c3c(-c4ccccc4Cl)noc3C)cc2N)cc1	CYP2C9 inhib 94.2
O=C(NC(=S)Nc1ccc2[nH]ncc2c1)c1ccccc1	CYP2C9 inhib 95.2, CYP2C19 inh 99.4
CSc1nsc(SCC(=O)Nc2ccc(C(C)=O)cc2)n1	CYP2C9 inhib 57
Clc1ccc2c(c1)C(c1cccs1)=NNC(c1cccnc1)=N2	CYP2C9 inhib 67.8
NC(=NCCc1ccccc1)NS(=O)(=O)c1ccc(F)cc1	none (no result: CYP2C9 inhib, CYP2C19 activ, CYP2C9 act, CYP2C19 inh)
CC(CN1CCCCC1)OC(=O)c1ccc(Cl)cc1Cl (configuration not stated)	none
NCCOc1ccccc1-c1ccccc1	CYP2C9 inhib 66, CYP2C19 inh 57
COc1cc(C(Nc2ccccn2)c2ccc3ccc(C)nc3c2O)cc(OC)c1O (configuration not stated)	Measles CPE 41
CC1CCCN(C(=O)CN2C(=O)c3ccccc3C2=O)C1 (configuration not stated)	none
CCOc1cc(N(CC)CC)ccc1/C=C(/C#N)c1nc2ccccc2[nH]1	CYP2C9 inhib 77, CYP2C19 inh 56
O=C(NCCCO)c1nnc(Cc2c(F)cccc2Cl)o1	none
Cc1ccc2c(c1)N(Cc1ccc3c(c1)OCO3)C(=O)C(C)O2 (configuration not stated)	CYP2C19 inh 60.9
c1csc(-c2nnsc2-c2nc3ccccc3[nH]2)c1	CYP2C19 inh 73
O=C(O)C1CCCCC1C(=O)Nc1cccc2ccccc12 (configuration not stated)	none (no result: CYP2C9 inhib, CYP2C19 activ, CYP2C9 act, CYP2C19 inh)
CCOC(=O)CCc1c(C)c(C#N)c2nc3ccccc3n2c1-n1ccnc1C	none
CC1CCN(C(=O)CSc2nnc(Cc3cccn3C)n2CCc2ccccc2)CC1	none
CC(NS(=O)(=O)c1ccc(OCC(=O)N2CCOCC2)c(Cl)c1)c1ccccc1 (configuration not stated)	CYP2C9 inhib 64
Cc1ccc(NC(=O)C2C3CCCC2C3c2ccccc2)c(C)c1 (configuration not stated)	none (no result: CYP2C9 inhib, CYP2C19 activ, CYP2C9 act, CYP2C19 inh)
CC(=O)c1cccc(NC(=O)NC(C)c2ccncc2)c1 (configuration not stated)	CYP2C9 inhib 94, CYP2C19 inh 85
COC(=O)C1=CN(C)C=C(C(=O)OC)C1c1ccc(O)c(OC)c1	none
O=C(CCSc1nccn1Cc1ccccc1)N1CCOCC1	none
Cc1noc(C)c1C(=O)N1CCN(Cc2ccc3c(c2)OCO3)CC1	none
CCCCN(C(=O)c1ccc(Cl)cc1)C1CC2CCC(C1)N2C (configuration not stated)	none
Cc1ccccc1C(=O)N[C@H](C(=O)OCC(=O)c1ccc[nH]1)C(C)C	none (no result: CYP2C9 inhib, CYP2C19 activ, CYP2C9 act, CYP2C19 inh)
COc1ccc2c(c1OC)C(=O)N(c1cccc(C)c1)C2=O	CYP2C9 act 3.1
FC(F)(F)c1cc(-c2ccco2)nc(NCc2cccnc2)n1	CYP2C9 inhib 65.7, CYP2C19 inh 84.9
Cn1c(SCC(=O)c2ccccc2)nnc1-c1ccc(O)cc1	CYP2C19 inh 93.4
COCCn1c(SCC(=O)Nc2cccc(C)c2)nnc1C(C)C	CYP2C19 inh 68
O=C(COc1ccc(S(=O)(=O)NC2CCCCC2)cc1)Nc1ccc2c(c1)OCCO2	CYP2C9 inhib 80
CCN(CC)S(=O)(=O)c1ccc(Br)c(OC)c1	CYP2C19 inh 82
CSc1nc2sc(-c3ccccc3)cc2c(=O)n1N	CYP2C9 inhib 78, CYP2C19 inh 69
COc1ccc2cc(CN(CC3COCCO3)S(=O)(=O)c3ccccc3)c(=O)[nH]c2c1 (configuration not stated)	CYP2C9 inhib 85
Cn1c(N/N=C/c2cccs2)nc2c1c(=O)n(Cc1ccccc1)c(=O)n2C	none (no result: CYP2C9 inhib, CYP2C19 activ, CYP2C9 act, CYP2C19 inh)
CC(C)CSC1=NSC2=NC(=O)/C(=C\c3cccs3)C(=N)N12	none (no result: CYP2C9 inhib, CYP2C19 activ, CYP2C9 act, CYP2C19 inh)
O=C(C1CCCN(Cc2cccc(F)c2)C1)N1CCCCC1 (configuration not stated)	none
CC(SC1=NCCS1)C(=O)Nc1nnc(-c2ccc(F)cc2)s1 (configuration not stated)	none
CC1CN(S(=O)(=O)c2cccs2)CC(C)O1 (configuration not stated)	none
O=C(Cc1cccc(C(F)(F)F)c1)NCc1ccc(Cl)cc1Cl	none (no result: CYP2C9 inhib, CYP2C19 activ, CYP2C9 act, CYP2C19 inh)
O=C(CSc1ccc(Cl)cc1)N1CCC(c2nc3ccccc3s2)CC1	CYP2C9 inhib 54
COC(=O)c1ccccc1OCC(=O)N1CCN(c2ccc(F)cc2)CC1	none
Cn1c(N)c(C(=O)COC(=O)c2cc(S(=O)(=O)N3CCCCC3)ccc2Cl)c(=O)n(C)c1=O	Measles CPE 27 (no result: CYP2C9 inhib, CYP2C19 activ, CYP2C9 act, CYP2C19 inh)

Assay outcomes: PubChem, several laboratories
